± gives the standard deviation of the averaged measurements.

This test has as its system MDAMB231. Briefly: cell proliferation (confluence) relative to DMSO control; higher = less growth inhibition. Particulars: 5 uM; 6 d. The method, then: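 Epigenetic chemical probe screen: 15 TNBC cell lines, 500 cells per well in 384-well plates, treated with 5 uM of each of 36 SGC probes for 6 d. Confluency was imaged by IncuCyte ZOOM and normalised to DMSO control wells. Four replicate wells per compound.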
On to `COc1c(C)cc(NC(=O)c2nn(Cc3ccc(F)cc3)c3c2CN(C(=O)c2ccc[nH]2)C[C@]3(C)C(N)=O)cc1C`, for which the cell proliferation worked out at 95.7 ± 2.2%.
The figure for `CC(C)N(CCCNC(=O)Nc1ccc(C(C)(C)C)cc1)C[C@H]1O[C@@H](n2cc(Br)c3c(N)ncnc32)[C@H](O)[C@@H]1O` is 99.63 ± 0.16%; for `CC(C)Oc1ccc(-c2c[nH]cc2CN(C)CCO)cc1` it is 86.1 ± 7.1%; for `CCn1cc(-c2cccc(C(F)(F)F)c2)c2sc(C(=N)NC3CCS(=O)(=O)CC3)cc2c1=O` it is 89.7 ± 4%.
Compound `O=C([C@@H](Cc1cccc(C(F)(F)F)c1)NS(=O)(=O)c1cc(F)c2c(c1)CCNC2)N1CCCC1` yielded a cell proliferation of 87 ± 14%.
In turn, `CC[C@H](C)n1cc(C)c2c(C(=O)NCc3c(C)cc(C)[nH]c3=O)cc(-c3ccc(N4CCNCC4)nc3)cc21` displayed a cell proliferation of 98.5 ± 1.6%.
The figure for `COc1ccc(CCc2nc3cc(-c4c(C)noc4C)ccc3n2C[C@H](C)N2CCOCC2)cc1Cl` is 90.9 ± 1.5%; for `CN(C)[C@H]1CN(C2CCc3cccc(F)c32)C[C@@H]1c1ccc(N2CCN(S(C)(=O)=O)CC2)cc1` (some centres not stated) it is 99.19 ± 0.27%.
In the case of `CCOC(=O)CCNc1cc(N2CCc3ccccc3CC2)nc(-c2ccccn2)n1`, the cell proliferation is 31.7 ± 7.8%.
Compound `Clc1cc2c(NC3CCCC3)nnc(-c3ccncc3)c2cc1Cl` registered a cell proliferation of 98.72 ± 0.35%.
`Cn1cc(CCn2cnc(-c3cnn(C)c3)c2-c2ccc(C#N)cc2)cn1` gave a cell proliferation of 96.4 ± 3.1%.
`CCOC(=O)CCNc1cc(N2CCc3ccccc3CC2)nc(-c2cccnc2)n1` came in with a cell proliferation of 98.88 ± 0.33%.
The compound `CCC(=O)N1CCOc2c(cc(-c3ccc(OC)c(OC)c3)cc2OC[C@H]2CCCN(C)C2)C1` gave a cell proliferation of 79.2 ± 5.1%.
The figure for `O=C(c1ccc(C(=O)N2CCC(N3CCCC3)CC2)c(Nc2ccccc2)c1)N1CCC(N2CCCC2)CC1` is 99.13 ± 0.17%.
The figure for `COc1cc2c(cc1OCCCN1CCCC1)N=C(N)C21CCC1` is 96 ± 1.6%; for `CCN(C(=O)CO)[C@H]1CN(/C(=N\C#N)Nc2cccc(OC(F)F)c2)N=C1c1ccc(Cl)c(Cl)c1` it is 98.31 ± 0.72%.
In turn, `CCCc1cc(C)[nH]c(=O)c1CNC(=O)c1cc(-c2ccc(N3CCN(C(C)C)CC3)nc2)cc2c1cnn2C(C)C` returned a cell proliferation of 57.1 ± 6.4%.
As for `COc1cc(-c2cn(C)c(=O)c3cnccc23)c(OC)cc1CN(C)C`, the cell proliferation came out at 96.6 ± 1.5%.
The figure for `COc1ccccc1C(=O)Nc1cc2c(cc1N1CCCC1)n(C)c(=O)n2C` is 91.8 ± 5.7%; for `O=C(NCC(=O)N1CCCC1)Nc1ccc2cnccc2c1` it is 81.5 ± 7.2%.
Turning to `COc1cc2c(NC3CCN(C(C)C)CC3)nc(C3CCCCC3)nc2cc1OCCCN1CCCC1`, the cell proliferation was 99.05 ± 0.52%.
Compound `CNCCN1CCC(OCc2ccccc2)CC1` gave a cell proliferation of 82 ± 5.4%.
In turn, `CCCc1cc(C)n(C)c(=O)c1CN(C)C(=O)c1cc(-c2ccc(N3CCN(C(C)C)CC3)nc2)cc2c1cnn2C(C)C` registered a cell proliferation of 99.29 ± 0.32%.
`O=C(/C=C/N1C[C@H]2C[C@@H]1CN2c1ccccn1)c1ccccc1O` registered a cell proliferation of 99.17 ± 0.39%.
As to `Cc1cc(=O)n(C)c2cc(N3C(=O)CC[C@H](NS(=O)(=O)CC(C)C)[C@H]3c3ccc(Cl)cc3)ccc12`, the cell proliferation was found to be 95.9 ± 3.5%.
The figure for `CCCOc1ccn2c(C(C)=O)cc(-c3ccccc3S(C)(=O)=O)c2c1` is 96.7 ± 2.7%.
The figure for `O=C(NC[C@H](O)CN1CCc2ccccc2C1)c1ccnc(NC2CCC2)c1` is 45 ± 5.1%.
Compound `COc1ccccc1S(=O)(=O)Nc1ccc2c(c1)CN(C)C(=O)N2` yielded a cell proliferation of 67.9 ± 8.3%.
The figure for `CC(C)Oc1ccc(-c2c[nH]cc2CN(C)CCN)cc1` is 46.8 ± 5.9%.
In turn, `COc1cc(C#N)ccc1S(=O)(=O)Nc1ccc2c(c1)cc(C)c(=O)n2C` had a cell proliferation of 95.9 ± 4.5%.
The figure for `Cc1nnc2c3ccccc3c(N[C@@H](C)[C@H](c3ccccc3)N(C)C)nn12` [L-moses] is 88.6 ± 8.2%; for `CCCc1cc(C)[nH]c(=O)c1CNC(=O)c1cc(-c2ccnc(N3CCN(C)CC3)c2)cc2c1cnn2C(C)C` it is 99.683 ± 0.051%.

For the origin of these results see the supplement of paper PMC9337992.
